This note sets out measurements from PubChem BioAssay AID633 (Emory University Molecular Libraries Screening Center, 2007).

Among all 86,000 compounds or so, about 1,100 (1.3%) were called active.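 The calls were made as follows: active = compounds whose percent inhibition of the receptor-coactivator binding signal exceeds about 50% in the single-dose screen (limit read from the data); inactive = the rest.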 For the sample, actives were picked, then their nearest neighbours and some compounds at random.

For the assay, the target named is Estrogen receptor beta (Homo sapiens) (UniProt Q92731). Briefly: blockers of coactivator peptide binding to ERβ – biochemical, TR-FRET, ERβ LBD, SRC-1 peptide, primary screen (AID 633).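 Also: 0% = receptor plus peptide wells without compound and 100% = peptide-only wells.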 The conditions noted are these: TR-FRET ER-beta LBD / SRC1-Cy5 peptide binding; at 25.6 µM; stronger effect = higher value; receptor agonist-loaded with 1 µM estradiol. A general note: Time-resolved FRET reads energy transfer from a long-lived donor to a nearby acceptor.
Sequence of Estrogen receptor beta (Homo sapiens) (Q92731 whole entry, looked up, the tested form may be a part): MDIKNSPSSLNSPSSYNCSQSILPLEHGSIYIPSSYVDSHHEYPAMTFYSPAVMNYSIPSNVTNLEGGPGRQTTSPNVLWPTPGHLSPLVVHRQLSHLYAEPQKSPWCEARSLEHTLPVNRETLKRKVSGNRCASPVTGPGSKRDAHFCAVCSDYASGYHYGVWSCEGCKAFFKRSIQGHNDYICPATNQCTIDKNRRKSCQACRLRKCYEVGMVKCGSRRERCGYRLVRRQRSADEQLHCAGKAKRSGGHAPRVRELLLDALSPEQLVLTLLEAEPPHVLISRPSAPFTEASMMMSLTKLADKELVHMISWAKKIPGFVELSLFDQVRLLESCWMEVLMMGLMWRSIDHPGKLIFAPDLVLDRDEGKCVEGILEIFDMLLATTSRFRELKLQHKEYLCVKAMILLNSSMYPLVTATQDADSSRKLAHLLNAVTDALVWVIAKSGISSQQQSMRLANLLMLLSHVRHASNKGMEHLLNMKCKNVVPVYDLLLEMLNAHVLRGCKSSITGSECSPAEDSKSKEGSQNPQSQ
Turning to `COc1ccc(-c2cn3ccsc3n2)cc1`, the inhibition was 68% (active).
`COc1cc(OC)c(C(=O)Nc2ccc(N(C)C)cc2)cc1OC`: the inhibition was 97.4% [fluorescence artefact?] (active).
Then `O=C(NCC(=O)N(Cc1cccs1)C(C(=O)NC1CCCCC1)c1ccco1)c1cccs1` (stereo unspecified), with 6.36% (inactive); and `Cc1nnc(SC(C)C(=O)Nc2ccc(S(=O)(=O)NC3CCCCC3)cc2)s1` (stereo unspecified), with 17.8% (inactive); and `Cn1ccs/c1=N\S(=O)(=O)c1ccc(C(C)(C)C)cc1`, with 0.33% (inactive).
Then `Cc1nc2ccc(C(=O)O)cc2[nH]1`, with 56.8% (active); and `Cc1ccc2c(c1)N(CC(=O)N(Cc1ccccn1)Cc1ccco1)C(=O)C(C(C)C)O2` (stereo unspecified), with 1.63% (inactive); and `COc1ccc(N2C(=O)C3CCCN3C2c2cccc(OC)c2)cc1` (stereo unspecified), with -7% (inactive).
Then `c1ccc2[nH]c(NCCN3CCOCC3)nc2c1`, with -3.02% (inactive); and `CCC(C)NC(=O)CSC1=Nc2ccccc2C2=NC(CCC(=O)NCc3ccco3)C(=O)N12` (stereo unspecified), with -5.03% (inactive).
`CCOC(=O)N1CCN(C(=O)CSc2ccc(Cl)cc2)CC1`: the inhibition is -0.13% (inactive).
On to `CCOc1ccc(-c2nnc(-c3ccco3)o2)cc1`, for which the inhibition was -5.81% (inactive).
For `CC(C)C1N=C2c3ccccc3N=C(SCC(=O)c3ccc(O)c(O)c3)N2C1=O` (stereo unspecified) the value was 52.4% [fluorescence artefact?] (active); for `CCNC(=O)NC(=O)C(C)OC(=O)c1cc(S(=O)(=O)N2CCCCCC2)ccc1OC` (stereo unspecified), -4.07% (inactive); for `Cc1cc(=O)oc2cc(OCC3CC(c4ccccc4Cl)=NO3)ccc12` (stereo unspecified), -1.82% (inactive).
With `COc1ccccc1-c1nc(C#N)c(N2CCC(C(N)=O)CC2)o1`, the inhibition is -16.6% (inactive).
Turning to `O=C(c1cccnc1NCc1ccccc1)N1CCOCC1`, the inhibition is 2.12% (inactive).
On to `Cc1cc(N2CCN(S(=O)(=O)c3ccc(C)c(C)c3)CC2)c2ccccc2n1`, for which the inhibition is 3.59% (inactive).
Then `C=CCn1c(SCC(=O)/C(C#N)=C(\C)N)nc2sc(C)c(C)c2c1=O`, with 16.2% (inactive).
Then `CCOC(=O)c1sc(C)c2c1NC(C)(c1cccc3ccccc13)NC2=O` (stereo unspecified), with 14.4% (inactive); and `CCOC(=O)c1[nH]c2ccc(OC)cc2c1NC(=O)CCN1CCN(Cc2ccccc2)CC1`, with 5.39% (inactive).
For `O=C(COC(=O)CCC(=O)c1cccs1)NCc1ccco1` the value was 51.1% [fluorescence artefact?] (active); for `O=C(COc1ccccc1)Nc1nonc1NC(=O)COc1ccccc1`, 4.67% (inactive); for `O=c1c2ccccc2nnn1CSc1nnnn1-c1ccccc1`, -2.64% (inactive).
With `CS(=O)(=O)c1ccc2c(c1)SC1=NC(=O)/C(=C/c3ccco3)C(=N)N12`, the inhibition was 79% [fluorescence artefact?] (active).
For `Cc1cc2nc(SCCN3CCOCC3)[nH]c2cc1C` the value was -13.7% (inactive).
For `O=C(c1cc2c(s1)CCC2)N1CCN(c2ccccc2)CC1` the value was 50.6% (active); for `CCNCc1cc2cc(C)ccc2[nH]c1=O`, -8.3% (inactive).
For `CCOC(=O)C1CSC(CC(=O)Nc2ccc(OCC)cc2)C(=O)N1` (stereo unspecified) the value was -12.7% (inactive).
Take `O=C(COc1ccc(S(=O)(=O)NCc2ccccc2)cc1)N1CCOCC1`: the inhibition was -22.9% (inactive).
Then `COc1ccccc1NC(=O)C1CCCN(c2cc(C)nc3ncnn23)C1` (stereo unspecified), with -2.37% (inactive); and `c1ccc(Nc2nc(N3CCOCC3)c3ccccc3n2)cc1`, with -6.49% (inactive); and `ON=C1/C(=N\O)CC2(C/C1=N/O)OCCO2`, with 60.3% (active).
For `COC(=O)c1cccc(N(C(=O)c2ccco2)C(C(=O)NC2CCCC2)c2ccco2)c1` (stereo unspecified) the value was -14.4% (inactive); for `CN(C)[C@@H]1C(=O)C(C(N)=O)=C(O)[C@@]2(O)C(=O)C3=C(O)c4c(O)ccc(Cl)c4[C@@H](O)[C@H]3C[C@@H]12`, 91.5% [fluorescence artefact?] (active); for `CCOC(=O)c1ccc(COC(=O)CCc2nc(-c3ccccc3)c(-c3ccccc3)o2)cc1`, 1.8% (inactive).
`CC(Sc1nc2ccccc2c(=O)n1Cc1ccco1)C(=O)c1ccccc1` (stereo unspecified): the inhibition was -2.69% (inactive).
On to `Cn1c(NN)nc2sc3c(c2c1=O)CCC3`, for which the inhibition is -7.13% (inactive).
Then `COc1ccc(C)cc1S(=O)(=O)Nc1cccc(Cl)c1Cl`, with -12.3% (inactive); and `CCOc1cccc(NC(=O)Cn2nc(-c3ccc4c(c3)OCCO4)ccc2=O)c1`, with 0.68% (inactive); and `O=C(Cn1nnc(-c2ccc3c(c2)OCO3)n1)NCc1ccco1`, with 50.1% (active).
Then `O=C(Cn1c(-c2cscn2)nc2ccccc21)Nc1ccc(Cl)cc1`, with 18.5% (inactive); and `Cc1ccc(S(=O)(=O)NC(=O)COc2ccccc2C)cc1`, with 8.77% (inactive).
For the compound `CCC(c1nnnn1C(C)(C)C)N(Cc1cc2cccc(C)c2n2nnnc12)C1CCCC1` (stereo unspecified), the inhibition was 1.68% (inactive).
With `CCN(CC)S(=O)(=O)c1ccc2[nH]cc(C(=O)NCCc3ccccc3)c(=O)c2c1`, the inhibition is 51.1% [fluorescence artefact?] (active).
Then `O=C(NCc1ccccn1)c1cc2ccccc2oc1=O`, with -2.55% (inactive); and `COc1ccc(-n2c(C)csc2=S)cc1`, with -15.3% (inactive).
For `O=C(CN(c1ccccc1)S(=O)(=O)c1ccc(Cl)cc1)Nc1ccccc1C(=O)N1CCCC1` the value was -2.12% (inactive).
As for `COc1ccc2[nH]c3ccc(OC)cc3c2c1`, the inhibition was 1.96% (inactive).
Then `COc1cccc(NS(=O)(=O)c2ccc3[nH]cc(C(=O)NCCCOC(C)C)c(=O)c3c2)c1`, with 19.5% (inactive).
For `O=C(NCc1ccco1)c1ccc(Cn2c(=O)c3sccc3n(Cc3ccc(F)cc3)c2=O)cc1` the value was 18.4% (inactive).

In general, inhibition refers to the change of the read-out against control, counted positive when it falls.
